Data published in the supplement of paper PMC10338343.
± gives the standard deviation.

system: MILI (PIWIL2) piRISC loaded with piRNA #1 (26 nt); assay: pre-steady-state target cleavage rate (min^-1); guide: piRNA #1 5'p-UGAGGUAGUAGGUUGUAUAGUAUCCA; higher = faster piRNA-guided slicing of the target; conditions: auxiliary factor: 500 nM mouse GTSF1
In short: (§1)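 With or without 500 nM GTSF1 partner protein, 1 nM active affinity-purified piRISC carrying one synthetic guide was mixed with 0.1 nM transcribed, DNA-blocked target RNA library in HEPES–potassium acetate buffer at 33 °C for 0–8 or 0–960 min. Uncleaved targets were sequenced and normalised to depth and to weakly complementary targets, three trials were pooled, and k3 was capped at 0.0001 min^-1. The pre-steady-state cleavage rate came from a burst-and-steady-state fit.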

| Sequence | pre-steady-state target cleavage rate |
| --- | --- |
| GGAGAGGAUACCAUACAACCUACUACCUCA | 0.167 ± 0.021 |
| GGAGACGAUACUAUACAACCUAGCUACCUCA | 0.0598 ± 0.0083 |
| GGAGAGGAAUGUAUACAACCUACUACCUCA | 0.0539 ± 0.0062 |
| GGAGACGAUACUAGACAACCUACUACCUCA | 0.171 ± 0.013 |
| GGAGUGGAUACUAUACAACCUACUUCCUCA | 0.00401 ± 0.0017 |
| GGAGACGAUACUAUACAACCUACUGACCUCA | 0.118 ± 0.015 |
| GGAGUGGAUACAAUACAACGUACUACCUCA | 0.0223 ± 0.0023 |
| GGAGAGGAUACUAUACAACCUAGUACCUCA | 0.00636 ± 0.0033 |
| GGAGACGAUACUAUACAACCUACUACCGUCA | 0.125 ± 0.023 |
| GGAGUGGAUACUAUACUACCAACUACCUCA | 0.00975 ± 0.0022 |
| GGAGACCUAUGUAUACAACCUAGUACCUCA | 0.00921 ± 0.0021 |
| GGAGACGAUACUAUACUACCUACUACCUGA | 0.167 ± 0.021 |
| GGAGACGAGACUAUACAACCUACUACCUCA | 0.214 ± 0.034 |
| GGAGACCAUACCUAUACAACCUACUACCUCA | 0.152 ± 0.034 |
| GGAGACCUUACUAUACAACCUCCUACCUCA | 0.0597 ± 0.01 |
| GGAGACGAUACUAUACAACCUACUACCUA | 0.151 ± 0.018 |
| GGAGACCUUACUAUACAACCUACUACCUCCA | 0.133 ± 0.014 |
| GGAGACCUUACUAUACAACCUACUACCAUCA | 0.162 ± 0.024 |
| GGAGAGGAUACUAUACAACCUACUACCCUCA | 0.11 ± 0.017 |
| GGAGACCAGACUAUACAACCUACUACCUCA | 0.193 ± 0.06 |

| Sequence | pre-steady-state target cleavage rate |
| --- | --- |
| GGAGUGGAUACUAUACAACCUACUACGCUCA | 0.111 ± 0.015 |
| GGAGAGGAUACUAUACCAACCUACUACCUCA | 0.0443 ± 0.0084 |
| GGAGAGGAUACUAUACAACCUACUACCUCA [g2:g25:cont:t1A] | 0.206 ± 0.017 |
| GGAGACCUAACUAUACAACGUACUACCUCA | 0.0137 ± 0.0057 |
| GGAGUGGAUACGAUACAACCUACUACCUCA | 0.176 ± 0.011 |
| GGAGACCUAUGAAUACAACCUACUACCUCA [g2:g18:cont:t1A] | 0.00878 ± 0.0033 |
| GGAGAGAUACUAUACAACCUACUACCUCA | 0.202 ± 0.017 |
| GGAGACCAUACUAUACAACCUACUACCUGA | 0.155 ± 0.023 |
| GGAGAGGUUACUAUACAACCUACUACCUGA | 0.0157 ± 0.0052 |
| GGAGACCAUACUAUACAACCUACUACCGUCA | 0.141 ± 0.023 |
| GGAGACCAUACUAUACAACCUACUACGACA | 0.16 ± 0.025 |
| GGAGUGGAUACUAUACAACCUACUACCCUCA | 0.104 ± 0.013 |
| GGAGUCGAUACUAUACAACCAACUACCUCA | 0.0053 ± 0.0019 |
| GGAGUGGAUACUAUACAACCUACUACCCA | 0.0544 ± 0.013 |
| GGAGACGAUAGAAUACAACCUACUACCUCA | 0.137 ± 0.013 |
| GGAGACCUUAUCUAUACAACCUACUACCUCA | 0.115 ± 0.014 |
| GGAGACCUUACUAUAUAACCUACUACCUCA | 0.124 ± 0.0081 |
| GGAGAGGAUACUAUACAUCCUACUACCUCA | 0.28 ± 0.023 |
| GGAGAGCAUACUAUACAUCCUACUACCUCA | 0.335 ± 0.02 |
| GGAGUCGAUACUAUACAACCUACUACGUCA | 0.0797 ± 0.0078 |

system: EfPiwi piRISC loaded with piRNA #1 (26 nt); assay: pre-steady-state target cleavage rate (min^-1); auxiliary factor: 500 nM Ephydatia muelleri Gtsf1; guide: piRNA #1 5'p-UGAGGUAGUAGGUUGUAUAGUAUCCA; MIWI and MILI are mouse PIWI proteins and EfPiwi is from a freshwater sponge; tags in brackets are library labels; higher = faster piRNA-guided slicing of the target; conditions: not given
In short: as §1

| Sequence | pre-steady-state target cleavage rate |
| --- | --- |
| GGAGAGGAUACCAUACAACCUACUACCUCA | 0.0957 ± 0.032 |
| GGAGACGAUACUAUACAACCUAGCUACCUCA | 0.00543 ± 0.0023 |
| GGAGAGGAAUGUAUACAACCUACUACCUCA | 0.0061 ± 0.0042 |
| GGAGACGAUACUAGACAACCUACUACCUCA | 0.00452 ± 0.0029 |
| GGAGUGGAUACUAUACAACCUACUUCCUCA | 0.00544 ± 0.0029 |
| GGAGACGAUACUAUACAACCUACUGACCUCA | 0.00338 ± 0.0017 |
| GGAGUGGAUACAAUACAACGUACUACCUCA | 0.00385 ± 0.0018 |
| GGAGAGGAUACUAUACAACCUAGUACCUCA | 0.00393 ± 0.0016 |
| GGAGACGAUACUAUACAACCUACUACCGUCA | 0.00873 ± 0.0037 |
| GGAGUGGAUACUAUACUACCAACUACCUCA | 0.00428 ± 0.002 |
| GGAGACCUAUGUAUACAACCUAGUACCUCA | 0.00291 ± 0.0029 |
| GGAGACGAUACUAUACUACCUACUACCUGA | 0.00446 ± 0.0021 |
| GGAGACGAGACUAUACAACCUACUACCUCA | 0.0942 ± 0.032 |
| GGAGACCAUACCUAUACAACCUACUACCUCA | 0.0273 ± 0.011 |
| GGAGACCUUACUAUACAACCUCCUACCUCA | 0.00545 ± 0.003 |
| GGAGACGAUACUAUACAACCUACUACCUA | 0.104 ± 0.038 |
| GGAGACCUUACUAUACAACCUACUACCUCCA | 0.00652 ± 0.0028 |
| GGAGACCUUACUAUACAACCUACUACCAUCA | 0.00369 ± 0.0024 |
| GGAGAGGAUACUAUACAACCUACUACCCUCA | 0.00508 ± 0.0022 |
| GGAGACCAGACUAUACAACCUACUACCUCA | 0.00856 ± 0.0055 |

| Sequence | pre-steady-state target cleavage rate |
| --- | --- |
| GGAGUGGAUACUAUACAACCUACUACGCUCA | 0.00482 ± 0.0021 |
| GGAGAGGAUACUAUACCAACCUACUACCUCA | 0.00837 ± 0.0039 |
| GGAGAGGAUACUAUACAACCUACUACCUCA [g2:g25:cont:t1A] | 0.0912 ± 0.033 |
| GGAGACCUAACUAUACAACGUACUACCUCA | 0.00454 ± 0.0022 |
| GGAGUGGAUACGAUACAACCUACUACCUCA | 0.0121 ± 0.0053 |
| GGAGACCUAUGAAUACAACCUACUACCUCA [g2:g18:cont:t1A] | 0.00706 ± 0.0032 |
| GGAGAGAUACUAUACAACCUACUACCUCA | 0.121 ± 0.054 |
| GGAGACCAUACUAUACAACCUACUACCUGA | 0.00567 ± 0.0018 |
| GGAGAGGUUACUAUACAACCUACUACCUGA | 0.00474 ± 0.0019 |
| GGAGACCAUACUAUACAACCUACUACCGUCA | 0.00677 ± 0.0025 |
| GGAGACCAUACUAUACAACCUACUACGACA | 0.00532 ± 0.0028 |
| GGAGUGGAUACUAUACAACCUACUACCCUCA | 0.00587 ± 0.002 |
| GGAGUCGAUACUAUACAACCAACUACCUCA | 0.00517 ± 0.002 |
| GGAGUGGAUACUAUACAACCUACUACCCA | 0.00631 ± 0.0022 |
| GGAGACGAUAGAAUACAACCUACUACCUCA | 0.00812 ± 0.0043 |
| GGAGACCUUAUCUAUACAACCUACUACCUCA | 0.0368 ± 0.017 |
| GGAGACCUUACUAUAUAACCUACUACCUCA | 0.00964 ± 0.005 |
| GGAGAGGAUACUAUACAUCCUACUACCUCA | 0.0116 ± 0.0055 |
| GGAGAGCAUACUAUACAUCCUACUACCUCA | 0.00491 ± 0.0024 |
| GGAGUCGAUACUAUACAACCUACUACGUCA | 0.00643 ± 0.0028 |
